Source: PubChem BioAssay (National Center for Advancing Translational Sciences (NCATS))
ELG1 DNA repair – blocks ELG1-dependent DNA repair in HEK293T cells | HEK293T ELG1-luciferase reporter, luminescence, 16 h; DNA damage induced by 5-fluorouridine | Potency, µM (series often up to 46.1 µM), for inactives: at the top dose activity change, negative = inhibition, actives largely listed as inhibitors | actives 2.3% (n = 330,000) | AID 504467; further: potency means the concentration at half of the fitted maximal effect; nearly all actives have a fitted effect of over 55% in size
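5-Fluorouridine DNA damage + compound/DMSO, 2,000 cells/well, 16 h, 37 °C/5% CO2. ONE-Glo, 30 min RT, luminescence. Readout = decrease in reporter signal.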
Giardia kill – Giardia lamblia killing. actives 0.15% (n = 340,000). activity change, % at 7.66 µM, hits read low. AID 540267. Giardia lamblia trophozoite viability; in the data active means activity change below about -80%; inconclusive means between about -30% and that limit;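 further: parasites exposed to compound for two days anaerobically before the ATP read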
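Killing of trophozoites was scored by loss of ATP luminescence after a 48 hrs anaerobic exposure to compounds at 37 deg C, using 100 cells per well.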
TDP1 inh – inhibitors of human tyrosyl-DNA phosphodiesterase TDP1 | actives 0.28% (n = 350,000) | recombinant TDP1, AlphaScreen DNA substrate cleavage | Q9NUW8 | Potency, µM (series often up to 130 µM), inactives show top-dose activity change, negative = inhibition, actives largely listed as inhibitors; further: potency means the concentration at half of the fitted maximal effect; nearly all actives have a fitted effect of over 40% in size
Target sequence (Q9NUW8 whole entry, looked up): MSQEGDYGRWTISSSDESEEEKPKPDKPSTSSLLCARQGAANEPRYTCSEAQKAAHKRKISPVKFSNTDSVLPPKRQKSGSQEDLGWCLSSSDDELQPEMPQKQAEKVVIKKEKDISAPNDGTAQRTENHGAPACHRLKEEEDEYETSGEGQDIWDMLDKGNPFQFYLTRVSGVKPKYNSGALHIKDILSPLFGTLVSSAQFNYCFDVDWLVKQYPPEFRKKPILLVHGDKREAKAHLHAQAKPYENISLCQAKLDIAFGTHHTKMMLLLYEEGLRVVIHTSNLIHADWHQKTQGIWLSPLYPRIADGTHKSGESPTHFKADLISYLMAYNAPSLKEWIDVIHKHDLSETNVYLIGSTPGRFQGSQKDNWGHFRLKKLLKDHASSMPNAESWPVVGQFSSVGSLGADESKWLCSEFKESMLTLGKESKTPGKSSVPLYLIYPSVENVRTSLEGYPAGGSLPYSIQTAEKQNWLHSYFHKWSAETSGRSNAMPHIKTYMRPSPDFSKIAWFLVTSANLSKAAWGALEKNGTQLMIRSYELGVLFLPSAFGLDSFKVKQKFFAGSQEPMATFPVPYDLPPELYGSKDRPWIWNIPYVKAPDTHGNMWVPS
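AlphaScreen read-out: signal falls as enzyme removes the 3' tyrosine-FITC from a 5'-biotinylated DNA oligo (15 nM, 5 min, RT). Enzyme was E. coli-made recombinant Tdp1 at 1 nM, exposed to compound for 15 min beforehand; beads 10 ug/ml, 10 min.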
TDP1 cell CPT – growth inhibition of DT40 Tdp1-/-;hTDP1 cells with camptothecin (screen for TDP1 inhibitors); chicken DT40 Tdp1-/-;hTDP1 cells + 20 nM CPT, ATP luminescence, 48 h; Potency, µM (titrated, usually from 46.2 µM), inactives show top-dose activity change, negative = growth inhibition, usual class: inhibitors; actives 12% (n = 420,000); further: potency means the concentration at half of the fitted maximal effect; nearly all actives have a fitted effect of over 55% in size
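Cell growth measured by CellTiter-Glo luminescence after a minimum 48 h, 37 C compound exposure with 20 nM CPT in Tdp1-knockout DT40 cells stably expressing hTDP1, seeded 400/well; qHTS titration format.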
IL-1B inflam inh – inhibitors of inflammasome signaling (IL-1 beta secretion); THP-1 LPS/ATP IL-1B secretion, AlphaLISA, 16 h; hits give low values; activity change, % at 57.5 µM; actives 4.7% (n = 360,000); AID 743279; in the data active means activity change below about -50%; inconclusive means mostly about -30% to -49%
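THP-1 cells pretreated 1 hr with compounds (up to 57.5 uM final), then stimulated with LPS (250 ng/mL final) plus ATP (1.25 mM final); secreted IL-1B measured by AlphaLISA after 16 hr, decreased signal indicating inhibition.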
TDP1 cell noCPT – qHTS for Inhibitors of human tyrosyl-DNA phosphodiesterase 1 (TDP1): qHTS in cells in absence of CPT; actives 15% (n = 420,000); DT40 Tdp1-/- hTDP1 cells, no CPT, ATP luminescence, 48 h; Potency, µM (top dose mostly 46.2 µM), for the others: at the highest dose activity change, negative = growth inhibition, usual class: inhibitors; further: potency means the concentration at half of the fitted maximal effect; nearly all actives have a fitted effect of over 55% in size
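A cellular qHTS used chicken DT40 cells lacking endogenous Tdp1 but carrying stably transfected human TDP1. Compounds were applied without camptothecin, and cell growth kinetics were judged by ATP-dependent luminescence after ≥48 hr.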
* hit, by the source's call; ? = inconclusive; / = no result given; ! = not active in a repeat; [ ] = dose if it differs, or a comment. Shown are actives, neighbours in structure and some others; about 19% of the full set was active somewhere. Unless noted, the call rests on the fitted dose curve; in most records, active means well fitted curve in the direction sought with a large enough effect; inconclusive means small, poorly fitted or top-dose-only effect, or another doubt; inactive means no such curve, though single readings can be large; an effect the other way counts as inactive or inconclusive. On the % scale 0 is the no-effect control and ±100 the full control effect.

SMILES	ELG1 DNA repair	Giardia kill	TDP1 inh	TDP1 cell CPT	IL-1B inflam inh	TDP1 cell noCPT
O=C(CSc1nc(=O)[nH]c2c1CCCC2)NCc1ccccc1Cl	/	/	7.8%	-25.6%	/	7.8%
CC(C)(C)C(=O)Nc1ccc(N=Nc2ccccc2)cc1	10.7%	?	-2.8%	-10.5%	?	-12.6%
Cc1ccccc1OCCn1c(CCNC(=O)C2CCCCC2)nc2ccccc21	/	8.9	-7.9%	?	/	17.8µM*
CSc1nnc(NC(=O)c2nc(S(=O)(=O)Cc3cccc(C)c3)ncc2Cl)s1	-48.5%	-1.4	6.3%	8.2µM*	-101.6*	8.2µM*
CC(C)NC(=O)c1ccc2c3n(nc2c1)-c1ccccc1CO3	?	?	1.2%	?	0.0	20.6µM*
COc1ccc2nc(NC(=O)c3cccnc3SC)sc2c1	?	-27.8	-2.8%	-13.0%	-3.5	?
CCN(CC(=O)Nc1cccc(OC)c1)CC(=O)Nc1ccccc1C	-17.5%	-14.4	/	1.3%	4.6	-22.9%
C/C(=N\Nc1cccc2cccnc12)c1ccccn1	?	?	8.8%	0.731µM*	30.8	0.92µM*
CCOCCCNC(=S)NCCCNc1nc2c(C)c(C)ccc2cc1C#N	?	-17.9	2.4%	?	-95.5*	?
Cc1cc(C(=O)NCc2ccc(Cl)cc2)c2c(C)nn(-c3ccccc3)c2n1	/	/	-2.8%	-2.3%	/	-16.5%
COc1ccc(OC2C(=O)N(CCc3ccc(OC)c(OC)c3)C2c2ccc3c(c2)OCO3)cc1 (stereo not given)	18.4µM*	1.7	5.6%	18.4µM*	?	13µM*
CCNC(=O)Cc1ccc(S(=O)(=O)N2CCOCC2)s1	0.9%	16.5	1.2%	9.1%	14.5	8.3%
Cc1cc(/C=C\c2ccccc2)nc2ccccc12	?	-3.9	-3.7%	-6.7%	-52.3*	-23.2%
NC(=O)c1ccc(N2CCN(c3ncc(C(F)(F)F)cc3Cl)CC2)cc1	15.7%	13.9	/	-1.9%	-24.9	13.5%
O=C(O)CCn1c(SCCc2ccccc2)nc2ccccc21	/	8.4	/	1.9%	14.3	-12.6%
COc1ccc(-c2noc(C(C)NC(=O)c3ccco3)n2)cc1 (stereo not given)	/	/	4.7%	18.4µM*	/	14.6µM*
O=C(c1ccc(COc2ccc(Cl)cc2)cc1)N1CCCCC1	?	2.5	2.7%	?	-62.9*	?
Cc1csc(-c2cnn(-c3ccccc3)c2NC(=O)c2ccc(C(F)(F)F)cc2)n1	-6.1%	-2.6	7.0%	?	-20.3	23.1µM*
Cc1noc(C)c1NC(=O)N(C)C[C@H]1Oc2ccc(NS(=O)(=O)c3ccc(F)cc3)cc2C(=O)N([C@H](C)CO)C[C@@H]1C	0.0%	12.4	0.5%	-14.7%	13.0	-2.4%
CCCn1c(=N)n(CC(O)c2ccc(C)cc2)c2ccccc21 (stereo not given)	11.5%	-21.8	2.4%	?	?	23.1µM*
O=C(CCCc1ccccc1)NCCc1ccc(F)cc1	?	0.6	1.8%	-4.2%	-19.7	?
OC1C(O)C(O)C(O)C(O)C1O (stereo not given)	17.5%	-10.5	4.1%	15µM*!	10.5	?
Cc1ccc(NC(=O)CN(C)C(=O)c2cccc(S(=O)(=O)N3CCc4ccccc4C3)c2)cc1	/	/	/	-22.2%	7.3	-21.3%
Cc1cc(C)c2nc(-c3ccccn3)cc(C(=O)N3CCCC3)c2c1	-1.2%	11.0	5.6%	?	-15.1	-20.0%
COc1ccc(N2CCN(C(=O)CSc3ncccc3-c3nc4ccccc4[nH]3)CC2)cc1	16.5%	-3.8	4.7%	18.4µM*	7.2	29.1µM*
SMILES	ELG1 DNA repair	Giardia kill	TDP1 inh	TDP1 cell CPT	IL-1B inflam inh	TDP1 cell noCPT
CC(=O)c1ccc(N2CCN(S(=O)(=O)c3cc(-c4noc(C)n4)ccc3C)CC2)cc1	/	/	1.5%	?	/	2.2%
CCCC(=O)N1CCCC(c2nc(-c3cccc(OC)c3)no2)C1 (stereo not given)	?	?	1.2%	?	-6.9	?
Cn1c(=O)c2c(SCC(=O)NCc3ccco3)nc(-c3ccccc3Cl)nc2n(C)c1=O	1.4%	1.6	-4.7%	?	3.4	23.1µM*
S=C(Nc1ccc(Cl)cc1)NC1CCCCC1	34.8%	10.9	1.2%	?	-10.0	?
O=C(Nc1ccc(S(=O)(=O)NCCc2ccccc2)cc1)c1ccncc1	12.6%	4.4	-3.5%	18.4µM*	7.6	?
CC(C)C(=O)Nc1cccc(NC(=S)NC(=O)c2ccccc2Cl)c1	?	-6.5	2.0%	?	-15.3	18.4µM*
O=c1c2cnn(-c3ccccc3)c2nc(-c2cccs2)n1-c1ccc(Br)cc1	11.6%	0.8	-6.2%	?	39.4	0.581µM*
CCN(c1ccccc1)S(=O)(=O)c1ccc(OC)c(NC(=O)Cc2ccc(F)cc2)c1	-18.2%	?	-0.1%	?	?	18.4µM*
NC(=S)Nc1cc(Cl)ccc1Cl	-7.6%	4.4	4.1%	14.6µM*	-0.7	13µM*
Cc1ccc2nc(-c3ccc(Cl)cc3)c(Cc3cccc(Cl)c3)n2c1	/	/	/	?	-11.8	?
CCc1nc2ccc(C(=O)NCCCN3CCCC3=O)cn2c1N(C)C(=O)COc1ccccc1	/	/	/	-5.6%	15.9	6.4%
